Laboratory results reported in the supplement of paper PMC9023506.
Counter-ions that a name gives are not always drawn.

What follows are molecules tested on Danio rerio larvae (5 dpf) (assay: startle response to 20-s acoustic pulses, difference vs DMSO (percentage points (treated minus DMSO)); higher = more of the behaviour than the DMSO vehicle control). Conditions: 10 µM; exposure time: 3 h pre-incubation + 3 h imaging.
Protocol: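 5-dpf wild-type zebrafish larvae were imaged in 96-well plates. They were treated with 190 Tocris FDA-approved drugs at 10 µM (1 µl/ml DMSO) for 3 h before and 3 h during imaging at 28.5 °C, 48 larvae per drug. Automated image analysis gave % time moving and optomotor responses. Values are drug group mean minus DMSO vehicle mean (n=844), in percentage points, for 10 behaviours.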

Row | Structure (SMILES) | startle response to 20-s acoustic pulses
1 | CC(=O)O[C@H]1C(=O)[C@@]2(C)[C@H]([C@H](OC(=O)c3ccccc3)[C@]3(O)C[C@H](OC(=O)[C@H](O)[C@@H](NC(=O)c4ccccc4)c4ccccc4)C(C)=C1C3(C)C)[C@]1(OC(C)=O)CO[C@@H]1C[C@@H]2O [Taxol] | -0.529
2 | CC(C)C(=O)OCC(=O)[C@@]12O[C@H](C3CCCCC3)O[C@@H]1C[C@H]1[C@@H]3CCC4=CC(=O)C=C[C@]4(C)[C@H]3[C@@H](O)C[C@@]12C [Ciclesonide] | -4.94
3 | CN(C)CCC[C@@]1(c2ccc(F)cc2)OCc2cc(C#N)ccc21 [Escitalopram oxalate] | -6.28
4 | CCc1ccc(CCOc2ccc(CC3SC(=O)NC3=O)cc2)nc1 (stereo not given) [Pioglitazone hydrochloride] | -3.21
5 | CC1CNc2c(cccc2S(=O)(=O)N[C@@H](CCCNC(=N)N)C(=O)N2CC[C@@H](C)C[C@@H]2C(=O)O)C1 (stereo not given in full) [Argatroban] | 2.94
6 | CC(=O)NC[C@H]1CN(c2ccc(N3CCOCC3)c(F)c2)C(=O)O1 [Linezolid] | 2.02
7 | CN(C)CCc1c[nH]c2ccc(Cn3cncn3)cc12 [Rizatriptan benzoate] | 4.29
8 | CCCc1nn(C)c2c(=O)[nH]c(-c3cc(S(=O)(=O)N4CCN(C)CC4)ccc3OCC)nc12 [Sildenafil citrate] | 0.54
9 | CCOc1ccccc1OCCN[C@H](C)Cc1ccc(OC)c(S(N)(=O)=O)c1 [Tamsulosin hydrochloride] | 3.87
10 | O=C(O)CCCc1ccccc1 [Sodium 4-Phenylbutyrate] | -5.04
11 | COc1cc(Nc2c(C#N)cnc3cc(OCCCN4CCN(C)CC4)c(OC)cc23)c(Cl)cc1Cl [Bosutinib] | -0.606
12 | CCN(CC)CCNC(=O)c1c(C)[nH]c(/C=C2\C(=O)Nc3ccc(F)cc32)c1C [Sunitinib malate] | -2.32
13 | CN(CCOc1ccc(NS(C)(=O)=O)cc1)CCc1ccc(NS(C)(=O)=O)cc1 [Dofetilide] | 0.873
14 | O=c1[nH]c(=O)n([C@H]2C[C@H](O)[C@@H](CO)O2)cc1C(F)(F)F [Trifluorothymidine] | 1.37
15 | Clc1ccc2nsnc2c1NC1=NCCN1 [Tizanidine hydrochloride] | -1.69
16 | CCOC(=O)c1ncn2c1CN(C)C(=O)c1cc(F)ccc1-2 [Flumazenil] | -1.57
17 | CS(=O)(=O)CCNCc1ccc(-c2ccc3ncnc(Nc4ccc(OCc5cccc(F)c5)c(Cl)c4)c3c2)o1 [Lapatinib] | -0.481
18 | OC(CNCC(O)C1CCc2cc(F)ccc2O1)C1CCc2cc(F)ccc2O1 (stereo not given) [Nebivolol hydrochloride] | -6.21
19 | CC(=O)S[C@@H]1CC2=CC(=O)CC[C@]2(C)[C@H]2CC[C@@]3(C)[C@@H](CC[C@@]34CCC(=O)O4)[C@H]12 [Spironolactone] | 1.64
20 | COc1ccc([C@@H]2Sc3ccccc3N(CCN(C)C)C(=O)[C@@H]2OC(C)=O)cc1 [Diltiazem hydrochloride] | 0.061

Row | Structure (SMILES) | startle response to 20-s acoustic pulses
21 | CN1CC(=O)N2[C@H](c3ccc4c(c3)OCO4)c3[nH]c4ccccc4c3C[C@@H]2C1=O [Tadalafil] | 7.96
22 | COc1cc([C@@H]2c3cc4c(cc3[C@@H](O[C@@H]3O[C@@H]5CO[C@@H](C)O[C@H]5[C@H](O)[C@H]3O)[C@H]3COC(=O)[C@H]23)OCO4)cc(OC)c1O [Etoposide] | -1.98
23 | Cc1nnc(C(C)C)n1C1C[C@H]2CC[C@@H](C1)N2CC[C@H](NC(=O)C1CCC(F)(F)CC1)c1ccccc1 (stereo in doubt) [Maraviroc] | -4.61
24 | C[C@]12CCC(=O)C=C1CC[C@@H]1[C@@H]2[C@@H](O)C[C@@]2(C)[C@H]1CC[C@]2(O)C(=O)CO [Hydrocortisone] | 0.897
25 | CC1=Nc2ccc(Cl)cc2S(=O)(=O)N1 [Diazoxide] | -3.68
26 | COc1cc2ncnc(Nc3ccc(F)c(Cl)c3)c2cc1OCCCN1CCOCC1 [Iressa] | -2.19
27 | COc1ccc(-c2ccc3cc(C(=O)O)ccc3c2)cc1C12CC3CC(CC(C3)C1)C2 [Adapalene] | 0.11
28 | CN(C)CC/C=C1/c2ccccc2COc2ccc(CC(=O)O)cc21 [Olopatadine hydrochloride] | 0.514
29 | N[C@@H]1[C@H]2CN(c3nc4c(cc3F)c(=O)c(C(=O)O)cn4-c3ccc(F)cc3F)C[C@@H]12 [Trovafloxacin mesylate] | -7.29
30 | Cn1nnc2c(C(N)=O)ncn2c1=O [Temozolomide] | 2.71
31 | CC(C)OC(=O)C(C)(C)Oc1ccc(C(=O)c2ccc(Cl)cc2)cc1 [Fenofibrate] | -3.27
32 | CC(C)[C@H]1CC[C@H](C(=O)N[C@H](Cc2ccccc2)C(=O)O)CC1 [Nateglinide] | 3.57
33 | CCc1c2c(nc3ccc(OC(=O)N4CCC(N5CCCCC5)CC4)cc13)-c1cc3c(c(=O)n1C2)COC(=O)[C@]3(O)CC | 1.92
34 | CNC(=O)c1cc(Oc2ccc(NC(=O)Nc3ccc(Cl)c(C(F)(F)F)c3)cc2)ccn1 [Sorafenib] | -4.57
35 | CC(C)Nc1cccnc1N1CCN(C(=O)c2cc3cc(NS(C)(=O)=O)ccc3[nH]2)CC1 [Delavirdine mesylate] | -4.51
36 | COc1cc2nccc(Oc3ccc(NC(=O)C4(C(=O)Nc5ccc(F)cc5)CC4)cc3)c2cc1OC | -5.31
37 | CCCN(CCc1cccs1)[C@H]1CCc2c(O)cccc2C1 [Rotigotine hydrochloride] | -4.68
38 | Nc1nc2[nH]cc(CCc3ccc(C(=O)N[C@@H](CCC(=O)O)C(=O)O)cc3)c2c(=O)[nH]1 [Pemetrexed] | -4.56
39 | Nc1nc(NC2CC2)c2ncn([C@H]3C=C[C@@H](CO)C3)c2n1 [Abacavir hemisulfate] | 6.56
40 | CCCCc1nc(Cl)c(CO)n1Cc1ccc(-c2ccccc2-c2nnn[nH]2)cc1 [Losartan potassium] | -0.252
